{"source": "PubChem BioAssay (NCI)", "note": "Several values for one entry are separate records, joined by “and”; a condition that tells them apart may be missing. Identical values can stand only once. Compounds without any hit were thinned out: in the full panel of roughly 83,000, 20% have a hit.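 Note: values are percent growth. 100 is the growth of untreated cells, values between 100 and 0 indicate rising inhibition; between -100 and 0 indicates cell death.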 Activity calls are given as the source filed them. How the source made its calls: active means growth percent below 10; inactive means the rest."}
{"system": "NCI-H322M lung", "test": "NCI-60 one-dose screen, 48 h (100 = growth as untreated, 0 = no growth, -100 = all killed)", "conditions": "10 µM unless noted"}
{"smiles": "Cc1c(Cl)cc(Cl)c(N)c1Cl", "growth": "115% (inactive)"}
{"smiles": "Oc1ccc(O)c(-c2ccccc2)c1", "growth": "42.9% (inactive)"}
{"smiles": "CCOCCC(=O)O", "growth": "113% (inactive)"}
{"smiles": "CCOC(=O)NC(N)=O", "growth": "93% (inactive) and 105% (inactive)"}
{"smiles": "CCCCC/C(C)=N\\NC(N)=S", "growth": "90.4% (inactive)"}
{"smiles": "COc1cc2c(cc1O)C(=O)CCCC2", "growth": "102% (inactive)"}
{"smiles": "O=C1C=CC[C@H](/C=C/c2ccccc2)O1", "growth": "25.5% (inactive) and 4.12% (active)"}
{"smiles": "NC1=NC(c2ccccc2)N=C(Nc2ccccc2)N1", "note": "(stereo unspecified)", "growth": "91.5% (inactive) and 84.7% (inactive)"}
{"smiles": "CSc1nc(N)c(N)c(N)n1", "growth": "106% (inactive)"}
{"smiles": "CCN(C)c1ccccc1", "growth": "111% (inactive)"}
{"smiles": "Cc1cnc(N)s1", "growth": "99.6% (inactive)"}
{"smiles": "COC(=O)c1nc(=S)[nH]c(C(=O)OC)c1C(=O)c1ccccc1", "growth": "106% (inactive)"}
{"smiles": "CC(=O)c1cc2ccccc2o1", "growth": "110% (inactive)"}
{"smiles": "OCCCc1ccccc1", "growth": "76.2% (inactive)"}
{"smiles": "CCC/C(=N/NC(N)=O)c1ccco1", "growth": "96.5% (inactive)"}
{"smiles": "O=C1C(=O)c2ccccc2C(O)=C1CC=C(Cl)Cl", "growth": "75.8% (inactive) and 58% (inactive)"}
{"smiles": "CCC(=O)Oc1ccc(OCc2ccccc2)cc1", "growth": "120% (inactive) and 92.3% (inactive)"}
{"smiles": "O=C(OCc1ccccc1)c1ccccc1", "growth": "115% (inactive) and 106% (inactive)"}
{"smiles": "COc1ccc(CCl)c(C)c1OC", "growth": "95.8% (inactive)"}
{"smiles": "Nc1c(S(=O)(=O)O)cc(Br)c2c1C(=O)c1ccccc1C2=O", "growth": "95.6% (inactive) and 106% (inactive)"}
{"smiles": "CC1CC(O)CC(C)(C)C1.CC1CC(O)CC(C)(C)C1.CC1CC(O)CC(C)(C)C1.CC1CC(O)CC(C)(C)C1.[Ti]", "note": "(stereo unspecified)", "growth": "105% (inactive)"}
{"smiles": "CC(=O)Oc1ccc(C(c2ccc(OC(C)=O)cc2)c2ccccn2)cc1", "growth": "30.6% (inactive) and 64.6% (inactive)"}
{"smiles": "CC(C)=NOC(C)C(=O)O", "note": "(stereo unspecified)", "growth": "118% (inactive)"}
{"smiles": "CCNCc1ccccc1", "growth": "100% (inactive)"}
{"smiles": "Oc1cccnc1CN1CCOCC1", "growth": "98.3% (inactive) and 102% (inactive)"}
{"smiles": "O=C1C2=C(Nc3cc(Cl)ccc3N2)OC1c1c[nH]c2ccc(COc3ccccc3)cc12", "note": "(stereo unspecified)", "growth": "64.7% (inactive)"}
{"smiles": "CCOC(=O)C1=C(C)NC(C)=C(C(=O)OCC)C1", "growth": "108% (inactive) and 102% (inactive)"}
{"smiles": "CC(C)(C)C1CCC(=NO)CC1", "note": "(stereo unspecified)", "growth": "106% (inactive)"}
{"smiles": "O=C1c2ccccc2CN1c1ccccc1", "growth": "107% (inactive)"}
{"smiles": "S=c1nc[nH]c2nc[nH]c12", "growth": "33% [50 µM] (inactive)"}
{"smiles": "COc1cc2oc3cc(=O)cc4oc(-c5ccccc5)cc(c2c2c1CCC(c1ccccc1)O2)c43", "note": "(stereo unspecified)", "growth": "101% (inactive)"}
{"smiles": "CCOC(=O)c1ccc(N2C(=O)C(Cl)(c3ccccc3)C2c2ccco2)cc1", "note": "(stereo unspecified)", "growth": "83.8% (inactive)"}
{"smiles": "Cc1cc(NC(=O)NC(=O)c2ccccc2N(C)C)ccc1Oc1ncc(Br)cn1", "growth": "44.4% (inactive) and 66.2% (inactive)"}
{"smiles": "CCc1ccc(OC(=O)CCl)cc1", "growth": "102% (inactive)"}
{"smiles": "CCNC1=CC(=O)c2ncccc2C1=O", "growth": "13.9% (inactive)"}
{"smiles": "O=C(O)Cc1cc(=O)[nH]n(-c2ccccc2)c1=O", "growth": "109% (inactive)"}
